Measurements reported in the supplement of paper PMC3334620.
Whole data set: some 33,000 sequences, median “E-score (-0.5 to 0.5)” near -0.015, cut for the highest 2% near 0.3. The list comes from a sample in which the highest values are over-represented; it also holds similar and randomly drawn sequences.

The sequences below were run against T1, Abf1 (UniProt P14164) (assay: PBM E-score (8-mer binding enrichment) (E-score (-0.5 to 0.5)); higher = stronger / more preferred TF binding). Details: protein concentration: 200 nM; construct: GST-full length.
T1 sequence: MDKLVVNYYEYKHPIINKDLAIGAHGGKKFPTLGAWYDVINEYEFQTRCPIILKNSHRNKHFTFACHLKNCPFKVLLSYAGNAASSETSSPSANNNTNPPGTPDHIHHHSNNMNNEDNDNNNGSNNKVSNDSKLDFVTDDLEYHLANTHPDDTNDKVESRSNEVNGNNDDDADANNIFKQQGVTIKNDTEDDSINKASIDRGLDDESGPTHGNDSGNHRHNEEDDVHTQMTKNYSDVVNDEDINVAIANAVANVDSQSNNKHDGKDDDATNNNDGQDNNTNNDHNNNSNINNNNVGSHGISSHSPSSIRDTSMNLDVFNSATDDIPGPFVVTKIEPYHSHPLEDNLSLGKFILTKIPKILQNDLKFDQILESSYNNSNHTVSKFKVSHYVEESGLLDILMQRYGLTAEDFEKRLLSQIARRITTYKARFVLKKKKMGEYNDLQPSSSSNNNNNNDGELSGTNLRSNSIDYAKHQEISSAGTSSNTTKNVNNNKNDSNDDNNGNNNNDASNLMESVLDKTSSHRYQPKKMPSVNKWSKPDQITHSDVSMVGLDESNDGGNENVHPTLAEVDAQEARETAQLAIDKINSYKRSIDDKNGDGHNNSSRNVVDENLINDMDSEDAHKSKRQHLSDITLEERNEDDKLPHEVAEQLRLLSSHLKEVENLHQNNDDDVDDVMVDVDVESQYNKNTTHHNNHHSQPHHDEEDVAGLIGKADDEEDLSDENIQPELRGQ
Method: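 Universal 'all 10-mer' protein binding microarrays (Agilent AMADID 015681) probed with GST-tagged S. cerevisiae TFs (full-length or DBD) made by in vitro transcription/translation (PURExpress), about 100-200 nM. Bound TF was detected with fluorescent anti-GST. Each ungapped 8-mer (which stands for itself and its reverse complement) is scored by the PBM enrichment score (E-score), a modified Wilcoxon-Mann-Whitney statistic from -0.5 to +0.5, computed with the Universal PBM Analysis Suite. Scale: above 0.35 generally sequence-specific binding.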

| Sequence | PBM E-score |
| --- | --- |
| GCCTAGAC | -0.11 |
| CATACGCC | -0.00293 |
| ACCGCTGC | -0.252 |
| ACCTCTGG | -0.129 |
| AACAGAGA | -0.09 |
| TTCGGAAA | -0.148 |
| TACCAGTA | 0.0685 |
| AAATATCC | 0.0659 |
| TATCACAA | 0.25 |
| CGTATAAG | 0.349 |
| CAATGCGG | -0.281 |
| ATGGTGGC | -0.387 |
| AACGTTTA | -0.0328 |
| CCTACGTC | 0.0219 |
| GGGTCTAA | -0.112 |
| GGGCTCTA | -0.22 |
| AAGAAAAA | -0.0775 |
| CGTACGCC | 0.155 |
| ACTGACAT | 0.0708 |
| AACGACGA | 0.346 |
| ATGTGAAG | 0.164 |
| AATACTAC | 0.301 |

| Sequence | PBM E-score |
| --- | --- |
| TATGCACA | 0.018 |
| GCGTACAA | 0.197 |
| ATCGTACG | 0.394 |
| AAATGGGT | -0.0572 |
| GATATACC | 0.34 |
| CGCATTTC | -0.0669 |
| CATCACAC | 0.141 |
| GAGCCTGA | -0.165 |
| GTGAGGTA | -0.0243 |
| CGGACGAA | 0.35 |
| AACTGCGA | -0.0488 |
| GGTGTACA | -0.178 |
| GATGATTA | 0.263 |
| AACGTGAT | 0.327 |
| GCCTACCC | -0.25 |
| GTCTGCAC | -0.061 |
| AGTACGAA | 0.368 |
| CAACTCGC | 0.0334 |
| AAATACGA | 0.333 |
| GTTCGTGA | 0.254 |
| GTATATAA | 0.286 |
| ATTATGTA | 0.239 |

| Sequence | PBM E-score |
| --- | --- |
| ATTTTCCG | 0.1 |
| CAATGCCC | -0.0566 |
| GATCGCGA | 0.315 |
| CAACCTAG | -0.0549 |
| ATGCACGA | 0.362 |
| CATTGGTC | -0.0867 |
| ATGCAGCG | -0.174 |
| TGTGATAA | 0.297 |
| GGGGATCA | -0.0388 |
| ATACGTAC | 0.165 |
| TTACGTAA | 0.196 |
| CGTCGTAA | 0.392 |
| AGGGGACA | -0.0441 |
| CAGAAACA | -0.0715 |
| CATCATCA | 0.254 |
| CAATGCCG | -0.0313 |
| CCTCGTGC | 0.00335 |
| TATTGACA | -0.0437 |
| CGTTATAC | 0.303 |
| ATCACCAC | 0.356 |
| CGCCTGTA | -0.234 |
| CACGACCG | -0.0182 |

| Sequence | PBM E-score |
| --- | --- |
| ACGAAAGC | 0.356 |
| ATTATGTC | 0.303 |
| CTCTGTGA | -0.118 |
| AAATAATT | 0.212 |
| ATGACATC | 0.308 |
| GCATCTCC | -0.255 |
| AGTTACGG | 0.0796 |
| AGTACGAC | 0.18 |
| CGAACAGC | -0.165 |
| GATACGAC | 0.148 |
| AAGCCGTA | 0.193 |
| ATGTCACG | 0.437 |
| ATGACATA | 0.401 |
| ATCACTGA | 0.205 |
| TGCCTCAA | -0.124 |
| AGCACCAC | -0.214 |
| ACAACCGG | 0.0327 |
| CGTATCAC | 0.281 |
| GCATGACA | 0.207 |
| GGGACGAA | 0.0455 |
| AAGCGGGC | -0.381 |
